Assay outcomes deposited in PubChem by National Center for Advancing Translational Sciences (NCATS).
LASV entry inh – qHTS for Inhibitors of binding or entry into cells for Lassa Virus. Lassa virus pseudotyped entry inhibition, cell-based qHTS. Potency, µM (titrated, usually from 49.2 µM), hits mostly inhibitors. 4.1% of 18,000 active. AID 720533, 2013
Marburg entry – qHTS for Inhibitors of binding or entry into cells for Marburg Virus. Marburg virus pseudotype entry/binding inhibition, cell-based. Potency, µM (doses to about 49.2 µM), most hits filed as inhibitors. 6.5% of 18,000 active. AID 720532, 2013
Hits are given with their value; 0 = inactive; ? = inconclusive; - = no result given; ! = a repeat was not active; [ ] = dose if it differs, or a comment. A selection: hits, their analogues and other compounds. The true share with any hit is near 8%. Calls follow the shape of the full dose curve; tested in HEK293 cells.

SMILES | LASV entry inh | Marburg entry
CCCCCCN1C[C@@H](n2cc(C3CC3)nn2)[C@H](O)C[C@H]1c1ccc(C)cc1 | - | 0
COc1ccc(CN2CCCC(c3nc(C)ncc3-c3ccc(F)cc3)C2)c(OC)c1OC (configuration not stated) | 0 | 0
CO[C@@H]1c2ccccc2[C@H]2C(C(=O)O)c3c(n(C)c4ccccc34)[C@H]2[C@H]1C (some centres not stated) | 0[8.59 µM] | 0[8.59 µM]
COC(=O)C1=C(C)N(Cc2ccccc2)C(=NCC2CC2)NC1c1ccc(Br)cc1 (configuration not stated) | 0[8.59 µM] | 0[8.59 µM]
CC1=CC2CC(CCO)OP(=O)(OC1)O2 (configuration not stated) | 0 | 0
CCCCC1C(=O)N(c2ccccc2)N(c2ccc(O)cc2)C1=O (configuration not stated) | ? | 0
CCC1=C[C@@H]2CN(C1)Cc1c([nH]c3ccccc13)[C@@](C(=O)OC)(c1cc3c(cc1OC)N(C)[C@H]1[C@@](O)(C(=O)OC)[C@H](OC(C)=O)[C@]4(CC)C=CCN5CC[C@]31[C@@H]54)C2 | 12.6µM! | 1.41µM!
CC(C)[C@H](CO)Nc1nc(Nc2cccc(Cl)c2)c2ncn(C(C)C)c2n1 | 28µM | 0
N=C1N=C(N)c2cc3ccccc3cc21 | 35.5µM | 20µM
CCCCn1c(C)cc2c(c1=O)[C@H]1O[C@](c3ccsc3)(Cc3cc(OC)c(OC)cc31)O2 | 0[8.59 µM] | ?
O=C(O)COCCN1CCN(C(c2ccccc2)c2ccc(Cl)cc2)CC1 (configuration not stated) | 0 | 0
COc1ccc(F)c(CN2CCOc3ccc(CN4CCC(Oc5cccnc5)CC4)cc3C2)c1 | 0 | ?
CCCCc1oc2ccc(NS(C)(=O)=O)cc2c1C(=O)c1ccc(OCCCN(CCCC)CCCC)cc1 | 13µM | 6.3µM
CC(C)C[C@H]1COc2c(Cl)cccc2S(=O)(=O)N1Cc1cccc(F)c1 | 0 | 0
O=C(Nc1n[nH]c2nc(-c3ccco3)ccc12)C1CC1 | - | 0
CCCCCC(=O)N1C[C@@H](n2cc(-c3ccc(F)cc3)nn2)[C@H](O)C[C@H]1c1ccc(OC)cc1 | - | 0
COC(=O)C1=C(C)N(CCC(C)O)C(=O)N(C(C)=O)C1c1ccccc1 (configuration not stated) | 0[8.59 µM] | 0[8.59 µM]
O[C@@H](CNC[C@H](O)[C@H]1CCc2cc(F)ccc2O1)[C@@H]1CCc2cc(F)ccc2O1 | ? | 10µM
C=CC[C@@](C(C)=O)(C(=O)OC)[C@@H](NC(=O)OC)c1ccccc1 | 0[8.59 µM] | 0[8.59 µM]
C[C@]12CC[C@@H]3c4ccc(O)cc4CC[C@H]3[C@@H]1CC[C@@H]2O | 14.1µM! | 0
O=C1[C@@H]2[C@H]3[C@H](O)[C@H](O)CC(=NOC[C@@H](O)COCc4ccco4)[C@@H]3CC[C@H]2C(=O)N1C[C@@H]1CCCO1 | 0[8.59 µM] | ?
c1nc(NC2CCNCC2)c2cc(-c3ccc4c(c3)OCO4)ccc2n1 | 0 | ?
C[C@@H]1CC2CCCC2[C@]2(O1)C(=O)Nc1ccccc12 (some centres not stated) | 0[8.59 µM] | 0[8.59 µM]
COc1ccc(COc2cc(-c3cccc(OC)c3)nc3ccc(NC(C)=O)cc23)cc1 | 0 | 0
CCCCCCCCCC[N+](C)(C)CCCCCCCCCC | 25.1µM | ?
SMILES | LASV entry inh | Marburg entry
COc1ccc(CCNC(=O)C(=O)c2c[nH]c3ccccc23)cc1 | 3.5µM | 0
CC(C)[C@@]1(NC(=O)[C@@H]2C[C@H]3c4cccc5[nH]cc(c45)C[C@@H]3N(C)C2)O[C@@]2(O)[C@H]3CCCN3C(=O)[C@H](Cc3ccccc3)N2C1=O | 0 | 22µM!
CCCCCCCCCCC[C@@H]1C[C@H]2C=CCO[P@@](=O)(O1)O2 | - | 0
COc1ccc(OC)c(-c2ccc(O)c(CN3CCc4c([nH]c5ccccc45)C3)c2)c1 | ? | 13µM
C[C@H]1CC[C@H]2C(=O)O[C@H](COc3ccc(C(C)(C)C)cc3)CN2[C@H]1c1ccc(Br)cc1 | - | 0[8.59 µM]
COc1cc2c(N3CCN(C(=O)Nc4ccc(OC(C)C)cc4)CC3)ncnc2cc1OCCCN1CCCCC1 | ? | 8.9µM
NC(=Nc1ccccc1)NC(=O)c1nc(Cl)c(N)nc1N | 0 | ?
OCCCNc1nccc(-c2c(-c3ccc(F)cc3)nn3cc(C(F)(F)F)ccc23)n1 | 0 | ?
COc1cc(NC(C)CCCN)c2ncccc2c1 (configuration not stated) | 0 | ?
COP(=S)(OC)Oc1ccc(S(N)(=O)=O)cc1 | 0 | 0
Cc1cccc(CNc2nc(-c3ccoc3)nc3ccccc23)c1 | 0 | 0
O=C1CCCC=C1C(CCc1ccccc1)OC(=O)c1ccc(Br)cc1 (configuration not stated) | 0[8.59 µM] | 0[8.59 µM]
O=c1[nH]c2ccccc2n1CCCN1CCN(C(c2ccccc2)c2ccccc2)CC1 | ? | 15.8µM
